Bioassay records as filed in PubChem.
Pf Dd2 growth: qHTS Primary assay for Inhibitors of Plasmodium falciparum Dd2 growth in vitro | P. falciparum Dd2 growth, SYBR Green, 72 h | Potency, µM (doses to about 28.9 µM), usual class: inhibitors | 4.3% of 120,000 active; active = well fitted inhibition curve with a large enough effect; also: nearly all actives have a fitted effect of over 65% in size
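Readout: SYBR Green fluorescence, 485 nm excitation, 535 nm emission, after ~16 h lysis at 37C. Before that, Dd2-infected red cells (2.5% hematocrit) grew 72 h with compound, 29 uM top final concentration.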
A number is an active result; – = inactive; ! = not confirmed by another sample; [ ] = dose if it differs, or a comment. The entries come from a sample that favours hits as a whole.

SMILES | Pf Dd2 growth
Cc1c(C(=O)NCc2ccccc2Cl)sc2nc(-c3ccc(F)cc3)cn12 | –
CCCn1cc(S(=O)(=O)c2ccc(OC)cc2)c(=O)c2cc(F)c(N3CCCCCC3)cc21 | 11µM
Cc1nc2c(c(-c3ccc(Cl)cc3)n1)CN(C(=O)c1ccc3c(c1)OCO3)CC2 | –
Cc1ccc(-c2cc3c(=O)n(CCNC(=O)Cc4c[nH]c5ccccc45)ccn3n2)c(C)c1 | 10µM
Cc1ccc(/C=C(\C#N)c2nc3ccccc3c(=O)[nH]2)cc1 | –
COc1ccc(CN2C(=O)O[C@@H]3CN(Cc4cnc(C)[nH]4)C[C@@H]32)cc1OC | –
CCc1cccc(OCC(=O)c2ccc3c(c2)N(CC(=O)N(C)Cc2ccccc2)C(=O)CO3)c1 | –
Cc1nccn1CCNC(=O)CCC[C@@H]1[C@H]2CCCN3CCC[C@@H](CN1C(=O)c1cccnc1)[C@@H]23 | –
O=C(Nc1cccn2nc(C3CCC3)nc12)c1ccc(F)cc1 | –
Cc1cnc(C2CCC2)n1CCNC(=O)c1cc(C2CC2)[nH]n1 | –
Cc1cccc(-c2noc([C@@H]3C[C@@H](O)CN3Cc3ncc[nH]3)n2)c1 | –
CNC(=O)[C@@H]1CN(Cc2ccc(Br)o2)C[C@H]1c1nc(COC)no1 | –
COc1ccc(N2CCN(C(=O)CCS(=O)(=O)c3cc(Br)cc4c3N(C(=O)C3CC3)CC4)CC2)cc1 | 5µM
O=C(O)CCCC(=O)N1Cc2ccccc2CC2(CCCCN2Cc2ccncc2)C1 (centres undefined) | –
CC(C(=O)NCC1CCCO1)N1C(=O)COc2ccc(C(=O)COc3ccc(F)cc3F)cc21 (centres undefined) | –
COc1cccc(N2C(=O)CSC23C(=O)N(CC(=O)Nc2cc(C)ccc2C)c2ccccc23)c1 (centres undefined) | 8.9µM
Clc1ccc(-c2cnc([C@@H]3COCCN3Cc3cnc[nH]3)[nH]2)cc1 | –
O=S(=O)(N[C@H]1CO[C@H]2[C@@H]1OC[C@@H]2n1nnnc1Oc1ccc(-n2cncn2)cc1)c1cccs1 | –
O=C(CCC1CCCC1)NCCC1CCN(C(=O)Nc2cc(F)ccc2F)CC1 | –
CCOc1cc(-c2nnc(SCC(=O)NCc3ccccc3)nc2-c2ccc(OC)c(OCC)c2)ccc1OC | 8.9µM
O=C(CCn1cccn1)N1CCC2(CC1)CN(Cc1ccccc1)CC2CO (centres undefined) | –
CN(C)[C@H]1CCN(Cc2cccc(C(=O)O)c2)C[C@H]1CCC(=O)O | –
CCN1CCN(c2ncc3c(n2)CCN(Cc2cccc(F)c2F)C3)CC1 | –[5.79 µM]
CCOC(=O)C1CCCN(c2c(C(=O)c3ccc(OCC)cc3)cnc3ccccc23)C1 (centres undefined) | –
CN(C)c1cccc(NC(=O)C2=NO[C@@H]3CN(c4cccnc4)C[C@H]23)c1 | –
SMILES | Pf Dd2 growth
Cc1ccncc1C(=O)N1CCCN(S(=O)(=O)c2ccccc2)CCC(=O)NCC1 | –
O=C(NCc1ccccc1)C1CCC(=O)N1C1CCN(C(=O)c2ccc(F)cc2F)CC1 (centres undefined) | –
O=C1Cc2c(-c3ccccc3Cl)n[nH]c2CN1Cc1ccccn1 | –
O=C(NCCc1ccccc1)c1ccc(CSc2nc3ccncc3n2Cc2ccc(F)cc2)cc1 | 7.1µM
O=C(Nc1cnc(-c2ccc(Cl)cc2)nc1)c1ccccc1Cl | –
CN1CCC(N2CC[C@@H]3[C@H]2C(=O)NC[C@H](CCC(=O)NCc2ccco2)N3C)CC1 | –
O=c1c2oc3ccccc3c2n(Cc2ccccc2F)c(=O)n1Cc1ccc2c(c1)OCO2 | –
CCCCCCOc1ccc(C2C(=O)N(C3CCCCC3)CC(=O)N2CCCC)cc1 (centres undefined) | 8.9µM
CCc1ccc(CNC(=O)c2ccc3c(c2)nc2n3CCC(C)C2)cc1 (centres undefined) | –
Cc1cccc(NC(=O)CSc2nc3ccc(NC(=O)CCc4ccccc4)cc3s2)c1 | –
O=C(Nc1ccc2ncnc(N3CCCCC3)c2c1)c1c(F)cccc1Cl | –
CCN(Cc1ccccc1)S(=O)(=O)c1cc(Br)cc2c1N(C(=O)C1CC1)CC2 | 7.9µM
COc1ccccc1N1CCN(C(=O)CSc2nc3ccccc3nc2Cc2ccc(C)cc2)CC1 | –
CCOc1cc(C(=O)NC2CCN(c3cc(-c4ccccc4)[nH]n3)CC2)cc(OCC)c1OCC | –
Cc1ccccc1C(=O)NC1CCN(c2cc(-c3ccc(Cl)cc3)[nH]n2)C1 (centres undefined) | –
O=C(C#Cc1ccccc1)NC1CCCc2c1cnn2-c1ccc(F)cc1F (centres undefined) | –
CCCCSc1nc(-c2cccc(OC)c2)nc2c1Cc1c(CO)cnc(C)c1O2 | –
FC(F)(F)c1ccc(-c2noc(-c3ncn4c3COC(c3ccccc3Cl)C4)n2)cc1 (centres undefined) | –
Cc1ccc(CNC(=O)c2ccc3c(c2)c(C)c(C)n3Cc2ccc(Cl)cc2)o1 | 10µM
O=C(CCC1CCCN(Cc2cccn2-c2ccccn2)C1)Nc1ccccc1F (centres undefined) | 7.9µM
CCOc1ccc(-c2cn3c(n2)sc2cc(C(=O)NCCc4ccc(OC)cc4OC)ccc23)cc1 | 5.6µM
O=C(c1ccsc1)N1CCCC(c2noc(COc3ccccc3F)n2)C1 (centres undefined) | –
COCCN1CCCN(C(=O)c2ccoc2)c2ccccc21 | –
O=C(CCN1CCCO1)N[C@@H]1COCC[C@@H]1OCc1ccccc1 | –
CN1CCCC2(CCN(S(=O)(=O)c3ccc4[nH]c(=O)[nH]c4c3)C2)C1=O (centres undefined) | –
SMILES | Pf Dd2 growth
Cc1ccc(CN2CCC3(Cc4ccccc4NC3=O)C2)cc1 (centres undefined) | 8.9µM
Cc1ccc([C@H]2CN(C(=O)c3[nH]nc(N)c3-c3ccccc3)C[C@@H]2N)o1 | –
CN1CCC(C(=O)N2Cc3ccccc3CC3(CCN(Cc4ccc(O)cc4)C3)C2)CC1 (centres undefined) | –
CNC(=O)[C@@H]1C[C@H](Oc2cccnc2)CN1C(=O)c1n[nH]c2ccccc12 | –
CC(C)(CN1CCOCC1)CN1CCCN(Cc2cccnc2)CC1 | –
O=C(NC1CCCCC1)c1ccc(Cn2c(SCc3ccccc3F)nc3cccnc32)cc1 | –
Cn1cc(C(=O)NCC2CN(Cc3ccccc3)CC23CN(c2ccccc2)C3)cn1 (centres undefined) | –
COC[C@H]1C[C@@H](NC(=O)CC(C)(C)C)[C@H](O)[C@@H]1O | –
COc1ccc(Cl)cc1C(=O)NCCc1noc(C)n1 | –
CC(NC(=O)Cc1cccn1-c1cccc(Cl)c1)c1cccnc1 (centres undefined) | –
CCOc1ccc(NC(=O)Cn2cc(C(=O)c3ccc(CC)cc3)c(=O)c3cc(OC)c(OC)cc32)cc1 | –
CC(C)CNC(=O)CN1CCOc2c(O)cc(-c3cccc(Cl)c3)cc2C1 | 10µM
Cc1ccc(C2(O)CCN(c3ncccc3C(F)(F)F)CC2)nc1 | –
COC(=O)c1c(-c2ccc(Cl)cc2)noc1N1CCN(c2ccc(C)cc2C)CC1 | 8.9µM
CCS(=O)(=O)Nc1ccc(C2(C(=O)NCc3ccc(F)cc3F)CCCCC2)cc1 | –
CN(C)c1ccc(CN2Cc3[nH]cnc3C[C@H]2c2nc(-c3ccccc3)no2)cc1 | –
CCc1ccc(C(=O)NC2CCN(c3cnn(CCOC)c(=O)c3)CC2)cc1 | –
CCc1ccc(-n2c(=O)c3c(C)c(C(=O)N(C)C)sc3n(Cc3cccc(C)c3)c2=O)cc1 | –
Cn1cnc2cc(C(=O)N3CCNCC(C(=O)O)C3)ccc21 (centres undefined) | –
CO[C@H]1C(=O)N(C(C)C)[C@H]1C1CCN(Cc2cccc(F)c2)CC1 | –
CCc1c(CN2CCN(c3ccccc3F)CC2)csc1C | –
COC[C@H]1CCCN1Cc1nc(C2(O)CCN(Cc3ccc(F)cc3)CC2)cs1 | 7.94µM
CC(C)(C)OC(=O)N1CCC(c2c(C(=O)Nc3cccc(C(F)(F)F)c3)cnn2-c2ccc(F)cc2F)CC1 | 11µM
